Measured values reported in the supplement of paper PMC12297408.
Where “and” joins values, the source holds several entries; their conditions need not be identical. Equal entries are not always repeated. Structures can show the parent of a compound that is named as a salt. Values without a mark were called inactive.

Test system: Plasmodium falciparum NF54/iGP1_RE9H ulg8 stage V gametocytes
Experiment: gametocyte viability (luciferase signal relative to DMSO control) (% of DMSO control); higher = less gametocytocidal activity, active = 50 or less
Settings: concentration: 1 µM; exposure time: 72 h
Summary of the method: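 NF54/iGP1_RE9Hulg8 stage V gametocytes (day 12; ~2.5% gametocytemia, 3% hematocrit) in medium with 0.5% Albumax II were added to 96-well plates of nanolitre-spotted compounds (10 mM DMSO stocks), giving 10 µM or 1 µM, one well each. Plates were incubated 72 h at 37 °C. Then 90 µl was mixed with 10 µl D-luciferin (30 mg/ml) and luminescence was read on an IVIS Lumina II. Viability is relative to the mean of plate DMSO vehicle controls.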

| SMILES | gametocyte viability |
| --- | --- |
| Cn1cnc(-c2cc3nccc(Oc4ccc(NC(=S)NC(=O)Cc5ccccc5)cc4F)c3s2)c1 | 90.2 |
| OCCn1cc(-c2ccc3c(c2)CC/C3=N\O)c(-c2ccncc2)n1 | 88.7 |
| CN1CCN(CCOc2cc(OC3CCOCC3)c3c(Nc4c(Cl)ccc5c4OCO5)ncnc3c2)CC1 [Saracatinib (AZD0530)] | 94.4 |
| CN(C)CCCn1cc(C2=C(c3c[nH]c4ccccc34)C(=O)NC2=O)c2ccccc21 | 92.7 |
| c1cncc(CN2CCC(n3ncc4c(N5CCOCC5)nc(-c5ccc6[nH]ccc6c5)nc43)CC2)c1 | 95.7 |
| Cc1cc(Nc2cc(N3CCN(C)CC3)nc(Sc3ccc(NC(=O)C4CC4)cc3)n2)n[nH]1 [VX-680 (MK-0457, Tozasertib)] | 97.5 |
| COc1cc2/c(=N/c3ccc(Br)cc3F)nc[nH]c2cc1OCC1CCN(C)CC1 [Vandetanib (Zactima)] | 88.8 |

Same assay, conditions: concentration: 10 µM; exposure time: 72 h

| SMILES | gametocyte viability |
| --- | --- |
| C#Cc1cccc(Nc2ncnc3cc(OCCOC)c(OCCO)cc23)c1 [OSI-420 (Desmethyl Erlotinib)] | 97 |
| Cc1ccc(NC(=O)c2cccc(N(C)C)c2)cc1NC(=O)c1ccc(O)cc1 | 95.6 |
| Oc1cc(O)cc(/C=C/c2ccc(O)c(O)c2)c1 [Piceatannol] | 38.4 (active) |
| Cc1ccc(NC(=O)c2ccc(CN3CCN(C)CC3)cc2)cc1Nc1nccc(-c2cccnc2)n1 [Imatinib Mesylate] | 111 |
| COc1cccc(-c2cc(=O)c3ccccc3o2)c1N | 64.5 and 69.7 |
| O=C(O)c1cc(N(Cc2ccccc2O)Cc2cc(O)ccc2O)ccc1O [Lavendustin A] | 99.4 |
| CNC(=O)c1cc(Oc2ccc(NC(=O)Nc3ccc(Cl)c(C(F)(F)F)c3)cc2)ccn1 [Sorafenib (Nexavar)] | 115 |
| CC(C)c1cc(/C=C(\C#N)C(=O)NCCCc2ccccc2)cc(C(C)C)c1O | 97.2 |
| COc1cc(C=C(C#N)C(N)=O)cc(CSc2nc3ccccc3s2)c1O | 113 |
| Clc1ccc(Nc2nnc(Cc3ccncc3)c3ccccc23)cc1 [Vatalanib dihydrochloride (PTK787)] | 115 |
| Fc1cc(-c2cccc3ncc(-c4cnn(C5CCNCC5)c4)nc23)cc(F)c1CN1CCOCC1 | 80 |
| CCS(=O)(=O)Nc1ccc2[nH]c(O)c(C(=Nc3ccc(CN4CCCCC4)cc3)c3ccccc3)c2c1 [Hesperadin] | 108 |
| Cc1cc(Nc2nc(N[C@@H](C)c3ncc(F)cn3)ncc2Cl)[nH]n1 | 95.5 |
| Cc1ccc(-c2nn(C(C)(C)C)c3ncnc(N)c23)cc1 | 105 |
| O=c1cc(-c2ccc(O)cc2)oc2cc(O)cc(O)c12 [Apigenin] | 65.3 |
| COc1ccc(-c2ccc3c(N4CCOC[C@@H]4C)nc(N4CCOC[C@@H]4C)nc3n2)cc1CO | 78.9 |
| CCOc1ccn(-c2ccc(F)cc2)c(=O)c1C(=O)Nc1ccc(Oc2ccnc(N)c2Cl)c(F)c1 | 92.2 |
| O=C1NC(=O)/C(=C/c2ccc(-c3ccc(F)cc3O)o2)S1 | 110 |
| CN(C)C1CCN(C(=O)c2ccc(NC(=O)Nc3ccc(-c4nc(N5CCOCC5)nc(N5CCOCC5)n4)cc3)cc2)CC1 | 107 |
| FC(F)(F)c1ccc(/C=C/c2nc(COc3ccc(CCCCn4ccnn4)cc3)co2)cc1 [Mubritinib (TAK 165)] | 104 |
| CO[C@H]1C[C@@H]2CC[C@@H](C)[C@@](O)(O2)C(=O)C(=O)N2CCCC[C@H]2C(=O)O[C@H]([C@H](C)C[C@@H]2CC[C@@H](OP(C)(C)=O)[C@H](OC)C2)CC(=O)[C@H](C)/C=C(\C)[C@@H](O)[C@@H](OC)C(=O)[C@H](C)C[C@H](C)/C=C/C=C/C=C/1C [Deforolimus (Ridaforolimus)] | 86.2 |
| Cc1cnc(Nc2ccc(N3CCN(C)CC3)cc2)nc1Nc1cccc(S(=O)(=O)NC(C)(C)C)c1 | 66.6 |
| O=C(Nc1cccc(Cl)c1)Nc1ncc(CCNc2ncnc3ccsc23)s1 | 120 |
| Cc1nc(NC(=O)N2CCC[C@H]2C(N)=O)sc1-c1csc(C(C)(C)C)n1 | 92.9 |
| C#Cc1cccc(Nc2ncnc3cc(OCCOC)c(OCCOC)cc23)c1 [Erlotinib HCl] | 82.4 |
